# Screening data (PubChem BioAssay)
# Hits are enriched below; roughly 9.5% of the tested compounds scored in any of these assays.
# NS1 function inh = qHTS Assay for Inhibitors of Influenza NS1 Protein Function; Potency, µM (titrated, usually from 46.1 µM), without a hit: top-dose activity, positive = more growth; 0.4% of 270,000 active; AID 2326, 2010; calls by dose curve; note: actives are rising curves; nearly all actives have a fitted effect of over 50% in size
#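 In this qHTS, NS1 from influenza A is expressed in budding yeast, where it slows growth. Cells are switched from glucose to 2% galactose medium (pH 6.0, -URA), treated with compound, and growth recovery is read at OD600.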
# SARS PLP yeast = qHTS of Yeast-based Assay for SARS-CoV PLP. 0.19% of 330,000 active. Potency, µM (titrated, usually from 32.9 µM), for the others: at the top dose activity, positive = growth rescue, most hits filed as activators. S. cerevisiae expressing SARS-CoV PLpro, growth rescue; calls by dose curve; note: 0% is about no effect; nearly all actives have a fitted effect of over 55% in size
# RE007 growth inh = qHTS Assay for Inhibitors of the HIV-1 protein Vpr. AID 651644, 2012. Potency, µM (top dose mostly 92.2 µM), for the others: top-dose activity change, negative = less growth, usual class: inhibitors. S. pombe RE007 Vpr strain, BacTiter-Glo ATP luminescence, 24 h. 0.21% of 360,000 active; active = well fitted falling curve with a large enough effect; inconclusive = small, poorly fitted or top-dose-only effect; inactive = no such curve, though single readings can be large or run the other way; note: % is set by controls: 0 for no effect and ±100 for the full control effect; nearly all actives have a fitted effect of over 50% in size
#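 Fission yeast strain RE007, carrying one chromosomally integrated HIV-1 vpr copy, was seeded at OD 0.01 in PMG+AL medium with 23 nL pinned compound. After 24 h at 30 °C and 99% humidity, viability was read by BacTiter-Glo luminescence.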
# Pf growth 48h = Primary qHTS for delayed death inhibitors of the malarial parasite plastid, 48 hour incubation; Potency, µM (doses to about 28.7 µM), for inactives: at the top dose activity change, negative = inhibition, most hits filed as inhibitors; P. falciparum luciferase growth in erythrocytes, 48 h; 5.9% of 310,000 active; note: % is set by controls: 0 for no effect and ±100 for the full control effect
#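 Here the parasites carry a stable luciferase gene and grow inside erythrocytes in Albumax-based RPMI medium with compound for one erythrocytic cycle. Activity is scored as loss of luminescent signal.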
# Pf growth 96h = Primary qHTS for delayed death inhibitors of the malarial parasite plastid, 96 hour incubation. P. falciparum luciferase reporter growth, 96 h. Potency, µM (titrated, usually from 28.7 µM), without a hit: at the top dose activity change, negative = inhibition, actives largely listed as inhibitors. 6.9% of 320,000 active. AID 504834, 2011; note: % is set by controls: 0 for no effect and ±100 for the full control effect
#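 Luminescence readout: decreased luciferase signal marks inhibited growth of reporter-expressing P. falciparum in infected red cells (2% hematocrit, 0.05% parasitemia final), exposed to compound two generations (96 h, 37 C, 5% CO2).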
# * = called active by the depositor; ? = inconclusive; . = no result shown; [ ] = dose if it differs, or a comment. Unless noted, calls come from the whole dose curve; as a rule, active = well fitted inhibition curve with a large enough effect; inconclusive = small, poorly fitted or top-dose-only effect, or another doubt; inactive = no such curve, though single readings can be large or run the other way. Potency is the fitted concentration of half-maximal effect.
SMILES,NS1 function inh,SARS PLP yeast,RE007 growth inh,Pf growth 48h,Pf growth 96h
COc1ccccc1CN1C[C@@H]2C[C@@H](c3ccc(C)c(C)c3)N3CCC[C@@]23C1=O,3.9%,-0.6%,-15.7%,?,10.4µM*
CN(C)CCCNC(=O)c1ccccc1Oc1ccccc1,3.6%,0.5%,-3.6%,-4.4%,-17.0%
COc1ccc(C(=O)NCCC2=CCCCC2)cc1[N+](=O)[O-],-2.4%,0.9%,4.7%,20.8%,24.5%
O=C(/C=C/c1ccccc1)Nc1cccc(C(=O)O)c1,6.4%,-1.5%,-8.5%,0.262µM*,?
CCCCCCSc1ccc([C@H]2N[C@@](CC(C)C)(C(=O)OC)[C@H]3C(=O)N(C)C(=O)[C@@H]23)cc1,.,1.1%,27.7%,?,?
CCN(CC)CCNC(=O)c1ccc2c(=O)n(C3CCCC3)c(=S)[nH]c2c1,-2.4%,3.6%,6.9%,2.33µM*,3.3%
NC(Cc1ccccc1)c1csc(Nc2ccc(C(=O)c3ccccc3)cc2)n1 (stereo not drawn),.,.,-9.5%,.,.
O=C(Nc1nnc(SCC(=O)N2CCCC2)s1)C1CC(=O)N(c2ccc(F)cc2)C1 (stereo not drawn),28.9%,7.0%,13.2%,-22.7%,11.7µM*
CCc1ccc(NC(=O)CC2C(=O)N(c3ccc(C)cc3)C(=O)N2CCc2ccncc2)cc1 (stereo not drawn),.,1.5%,-15.8%,14.7µM*,-4.4%
O=C(O)c1ccc(NS(=O)(=O)c2ccc(NC(=O)c3ccccc3Cl)cc2)cc1,?,0.5%,13.9%,21.7%,6.57µM*
CCOC(=O)c1c(NC(=O)COC(=O)Cc2ccccc2[N+](=O)[O-])sc(C(=O)N(C)C)c1C,.,2.7%,24.2%,?,-0.4%
CCCN(C)C1CN(Cc2cn(Cc3ccccc3)nn2)S(=O)(=O)C1 (stereo not drawn),.,.,0.2%,.,.
CCCCNC(=O)Cn1nc(Cc2ccncc2)c2ccccc2c1=O,10.7%,0.1%,-0.8%,36.4%,9.28µM*
C=CCSC1=C(C#N)C(c2ccc(OCC)cc2)CC(=O)N1 (stereo not drawn),-6.3%,0.8%,-18.4%,.,7.38µM*
CCCOc1ccc(C(=O)NC(=S)N2CCN(c3cc4c(cc3F)c(=O)c(C(=O)O)cn4CC)CC2)cc1,-1.1%,1.8%,-1.6%,14.7µM*,6.7%
NC(=S)N/N=C/c1ccc(-c2cc(Cl)cc(Cl)c2)o1,-10.7%,.,-5.7%,?,.
Cc1ccc(S(=O)(=O)N2CCCC(c3nnc4n3-c3ccccc3SC4)C2)cc1 (stereo not drawn),2.8%,3.2%,5.5%,0.0%,13.1µM*
CCOC(=O)c1c(C)n(C)c2ccc(OC)c(NC(=O)CN3CCN(C4CCCCC4)CC3)c12,9.3%,9.3%,-14.2%,?,.
CC(=O)N(c1c(C)n(C)n(-c2ccccc2)c1=O)C1(C(=O)NC2CCCCC2)CCCCC1,2.4%,-0.9%,13.8%,-7.7%,?
COc1ccccc1NC(=O)Cn1nc(C(F)(F)F)c2c1CCCC2,-50.9%,-13.5%,8.7%,13.7%,2.08µM*
Cc1ccc(C(C#N)=Cc2ccc3c(c2)OCO3)cc1,.,.,2.4%,.,.
COc1ccc(C(=O)Nc2nc3ccccc3s2)c(OC)c1,-27.8%,-20.2%,?,?,13.1µM*
COc1cc(C2C3=C(COC3=O)Oc3cc4c(cc32)OCO4)ccc1O (stereo not drawn),.,.,-19.1%,.,.
CSc1nnc(-c2ccccc2Cl)n1N,4.5%,1.8%,16.5%,4.6%,10.4µM*
Cc1ccccc1C(=O)N/N=C/c1ccc([N+](=O)[O-])s1,-87.8%,-48.9%,-27.9%,.,2.08µM*
SMILES,NS1 function inh,SARS PLP yeast,RE007 growth inh,Pf growth 48h,Pf growth 96h
Cc1cccc(NC(=O)CCN2CCC(C(N)=O)CC2)c1,13.8%,-0.6%,3.3%,21.9%,6.57µM*
Cn1c(N)c(C(=O)NCc2ccccc2)sc1=S,-69.5%,2.8%,-7.1%,-2.8%,9.2%
COc1cc(C(=O)NCC2CCCN2S(=O)(=O)c2cccs2)cc(OC)c1OC (stereo not drawn),.,-1.9%,9.4%,11.7µM*,?
CCN1C(=O)[C@H]2[C@@H](c3ccc(-c4ccccc4)cc3)N3CCC[C@@]3(C(=O)OC)[C@H]2C1=O,.,-16.7%,12.4%,4.65µM*,13.1µM*
NC(=O)c1ccc(C2SCC(=O)N2Cc2ccccc2)cc1 (stereo not drawn),2.2%,1.6%,-7.1%,2.3%,?
Cc1ccc(-c2cc(C(=O)NCc3ccccn3)c3ccccc3n2)cc1C,-9.4%,-14.5%,?,8.28µM*,-7.6%
CNC(=O)COc1ccc(S(=O)(=O)Nc2ccc(OC)cc2)cc1,-2.0%,1.4%,17.1%,-16.6%,2.8%
CCC(C(=O)NCc1cccnc1)c1ccccc1 (stereo not drawn),1.6%,0.1%,-10.4%,1.9%,?
Cc1ccc2cc(C#N)c(N3CCN(C)CC3)nc2c1,0.3%,-1.1%,2.5%,2.2%,1.2%
Cc1ccc(-c2nc3c(c(SCC(=O)N4CCOCC4)n2)COC(C)(C)C3)cc1,.,.,7.6%,.,.
O=C(N/N=C/c1ccc(O)cc1O)NC12CC3CC(CC(C3)C1)C2,1.4%,-0.6%,-16.2%,?,-28.4%
Oc1[nH]c2ccccc2c1C1=NCCCCC1,-33.4%,-2.0%,-4.0%,46.9%,?
O=C(CSc1nnc(CNC(=O)c2ccco2)o1)Nc1ccc(Br)cc1,10.8%,-0.7%,3.6%,30.1%,-10.0%
Nc1ncc(-c2ccccc2)c(-c2ccc(OCc3ccccc3)cc2O)n1,5.1%,-1.1%,-5.8%,11.7µM*,?
CCOC(=O)[C@]12CCC=C1N(CCC1=CCCCC1)C(=O)[C@H](CC(=O)N1CCN(C(=O)c3ccco3)CC1)C2,.,.,-6.3%,.,.
CCOC(=O)C1=C(C)NC2=C(C(=O)CC(C)(C)C2)C1c1ccc2c(c1)CCCN2C (stereo not drawn),14.3%[9.22 µM],-3.4%,-8.2%,13.1µM*,9.5%
Cc1ccc(S(=O)(=O)NC(=O)c2cc(C)n(-c3cc(S(=O)(=O)N4CCOCC4)ccc3N3CCCC3)c2C)cc1,19.8%,-5.1%,-4.5%,.,4.65µM*
O=C(CN1CCN(S(=O)(=O)c2ccc(C(F)(F)F)cc2)CC1)N1CCNC1=O,.,-1.0%,1.2%,-16.8%,?
NC(=O)C1CCN(c2oc(-c3ccccc3)nc2S(=O)(=O)c2ccc(Br)cc2)CC1,-2.6%,-4.5%,-6.9%,?,?
Cc1cc(N2CCN(C)CC2)nc2ccc(NC(=O)c3ccc4c(c3)OCO4)cc12,1.4%,-7.6%,3.1%,9.28µM*,.
Cc1ccc(C(C)NC(=O)C23CC4CC(CC(C4)C2)C3)cc1 (stereo not drawn),2.3%,-0.2%,30.7%,-32.6%[1.15 µM],0.586µM*
COC(=O)c1ccccc1NC(=O)NCc1ccncc1,-0.8%,-0.9%,5.1%,-1.8%,13.1µM*
